Laboratory results reported in PubChem BioAssay.

biological target: Alpha-bungarotoxin (Bungarus multicinctus) (UniProt P60615); experiment: alpha-bungarotoxin binders on microarray, profiling panel, artefact control for SMM control protein annotation, biochemical, small-molecule microarray, Alexa647 label, 635/667 nm fluorescence (AID 1117); settings: alpha-BTX-A647 binding fluorescence, higher = more signal
Sequence (P60615 whole entry, looked up): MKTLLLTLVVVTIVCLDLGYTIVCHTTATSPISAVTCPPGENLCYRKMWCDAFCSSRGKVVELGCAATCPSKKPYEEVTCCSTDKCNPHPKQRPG

| Structure (SMILES) | composite z-score |
| --- | --- |
| O=C1C[C@@H](O)[C@@H](O)[C@@H]2[C@@H]3C(=O)N(c4ccc(F)cc4F)C(=O)[C@@H]3CC[C@H]12 | 0.0317 |
| Cc1cc(C)c(-c2cc([C@H](C)ON=C[C@@H](C)[C@H](OCc3ccccc3)C(C)C)on2)c(C)c1 | 0.108 |
| CCN1C(=O)[C@H]2[C@H]3[C@H](O)[C@H](O)CC(=NOCC=C(C)CCC=C(C)C)[C@@H]3CC[C@H]2C1=O | 0.791 |
| CC(CCC(=O)OC[C@H]1O[C@H](C#Cc2ccccc2)C=C[C@@H]1Oc1ccc(C)cc1)=NOC[C@@H](C)[C@H](OCc1ccccc1)C(C)C | -0.79 |
| CCOC(=O)CCN1C(=O)[C@H]2[C@H]3[C@H](O)[C@H](O)CC(=NO[C@@H]4O[C@H](CO)[C@@H](O)[C@H](O)[C@H]4O)[C@H]3CC[C@H]2C1=O | 0.263 |
| CC1(C)O[C@H]2OC([C@H](O)CON3C(=O)c4ccccc4C3=O)[C@H](O)[C@H]2O1 (stereo partly specified) | -0.0472 |
| CC(CCN1CCc2nc(-c3ccccc3)c(-c3ccccc3)cc2C1)=NO[C@H](C)c1cn([C@H](CO)Cc2ccccc2)nn1 | 1.2 |
| CON=C(C)CCN1CCCc2nc(C)c(C)cc21 | 0.0599 |
| CC(=O)OC[C@H]1O[C@@H](ON=C(C)CCC(=O)OC[C@H]2O[C@H](C#Cc3ccccc3)C=C[C@@H]2Oc2ccc(C)cc2)[C@H](OC(C)=O)[C@@H](OC(C)=O)[C@@H]1OC(C)=O | -0.0285 |
| CCN1C(=O)[C@H]2[C@H]3[C@H](O)[C@H](O)CC(=NO[C@H](C)c4cn([C@H](CO)Cc5ccccc5)nn4)[C@@H]3CC[C@H]2C1=O | 1.29 |
| CC(=O)OC[C@H]1O[C@@H](ON=C(C)C)[C@H](OC(C)=O)[C@@H](OC(C)=O)[C@@H]1OC(C)=O | -1.3 |
| CC(C)CON=C1C[C@@H](O)[C@@H](O)[C@@H]2[C@@H]3C(=O)N(c4ccc(F)cc4F)C(=O)[C@@H]3CC[C@@H]12 | 0.421 |
| C=C(C)C(=O)OC[C@H]1CN2[C@@H](CC[C@@H](C)[C@@H]2c2ccc(Br)cc2)C(=O)O1 | 0.534 |
| CC(CCN1CCCc2nc(C)c(C)cc21)=NOC[C@@H](O)COCc1ccco1 | 1.94 |
| O=C1C=C[C@@H](O)[C@@H]2[C@@H]3C(=O)N(Cc4ccc5c(c4)OCO5)C(=O)[C@@H]3CC[C@@H]12 | 0.123 |
| CC(C)(C)N1C(=O)[C@H]2[C@H]3[C@H](O)[C@H](O)CC(=NOC[C@@H](O)COCc4ccco4)[C@@H]3CC[C@H]2C1=O | 1.65 |
| C=CC[C@@H]1C=CC(ON=C(C)C)[C@@H](CO)O1 (stereo partly specified) | -0.139 |
| CCC1=NOC(CCC2CC(OC(=O)NCc3cccc4c3OCO4)CC3(CCCC(COC(=O)NCCc4ccc(Cl)cc4)O3)O2)C1 (stereo unspecified) | -0.148 |

| Structure (SMILES) | composite z-score |
| --- | --- |
| C#CCCCON=C1C[C@@H](O)[C@@H](O)[C@@H]2[C@@H]3C(=O)N(C4CCCCC4)C(=O)[C@@H]3CC[C@@H]12 | 0.281 |
| CC(=O)OC[C@H]1O[C@H](CC=NOC[C@@H](O)COCc2ccco2)C=C[C@@H]1OC(C)=O | -0.663 |
| CC(C)=NOC(C)CN1CCCc2nc(C)c(C)cc21 (stereo unspecified) | 0.32 |
| CCOC(=O)[C@H](Cc1ccccc1)NC(=O)CCC1CC(OC(=O)NCc2cccc3ccccc23)CC2(CCCC(COC(=O)NCC3CCCCC3)O2)O1 (stereo partly specified) | 0.746 |
| O=C1C[C@H](c2ccccc2)[C@H](c2ccc(Br)cc2)O1 | 0.239 |
| COC(=O)[C@H](C)NC(=O)CCC1CC(OC(=O)NCCc2ccc(F)cc2)CC2(CCCC(COC(=O)NCC3CCCCC3)O2)O1 (stereo partly specified) | 0.382 |
| CN1CCc2nc(-c3ccccc3)c(-c3ccccc3)cc2C1 | 0.127 |
| CC#CCOCCC=C1c2ccccc2[C@@H](OC)[C@@H]1C | -0.0725 |
| C#CCCCON=C1C[C@@H](O)[C@@H](O)[C@@H]2[C@@H]3C(=O)N(C[C@@H]4CCCO4)C(=O)[C@@H]3CC[C@H]12 | 0.355 |
| O=C1[C@H]2[C@H]3[C@H](O)[C@H](O)CC(=NO[C@@H]4O[C@H](CO)[C@@H](O)[C@H](O)[C@H]4O)[C@H]3CC[C@H]2C(=O)N1c1ccc(F)cc1F | 0.184 |
| CCCNC(=O)OC[C@H]1O[C@H](CCON=C2C[C@@H](O)[C@@H](O)[C@@H]3[C@@H]4C(=O)N(CC)C(=O)[C@@H]4CC[C@@H]23)C=C[C@@H]1Oc1ccc(OC)cc1 | 0.512 |
| CC(C)=CCCC(C)=CCON=C1C[C@@H](O)[C@@H](O)[C@@H]2[C@@H]3C(=O)N(c4cccc(Oc5ccccc5)c4)C(=O)[C@@H]3CC[C@H]12 | -0.0168 |
| COc1ccc(OC[C@@H](CO)OC)cc1 | 0.0276 |
| COc1ccc(OC[C@H]2CN3[C@@H](CC[C@@H](C)[C@@H]3c3ccc(Br)cc3)C(=O)O2)cc1 | 0.641 |
| Cc1ccc(S(=O)(=O)N[C@@H]2COC(=O)CC=C[C@@H](C)[C@H](NS(=O)(=O)c3ccc(C)cc3)COC(=O)[C@H](C)NC(=O)CC=C[C@H]2C)cc1 | -0.621 |
| CC(C)CON=C1C[C@@H](O)[C@@H](O)[C@@H]2[C@@H]3C(=O)N(C(C)(C)C)C(=O)[C@@H]3CC[C@@H]12 | -0.718 |
| CCOC(=O)CCN1C(=O)[C@H]2[C@H]3[C@H](O)[C@H](O)CC(=O)[C@@H]3CC[C@H]2C1=O | 0.321 |
| CCOC(=O)[C@H](CC(C)C)NC(=O)CCC1CC(OC(=O)NCc2ccc3c(c2)OCO3)CC2(CCCC(COC(=O)NCCC(C)C)O2)O1 (stereo partly specified) | 0.0789 |
